The values below come from PubChem BioAssay AID2315 (National Center for Advancing Translational Sciences (NCATS), 2010).

In all, about 290,000 compounds went through this assay and about 27,000 (9.3%) were called active. Cut-off read from the data, not from the text of the source: active = inhibition mostly above about 28% (no sharp cut-off); inactive = mostly below about 43%. The entries come from a sample that favours actives as a whole.

This experiment can be described thus: A qHTS for Small Molecule Inhibitors of Shiga Toxin. Note: 0% is about no effect. The conditions noted are these: Vero cells, Shiga toxin protein synthesis inhibition reporter; at 38.7 µM, active compounds read high.
In general, inhibition refers to the relative decrease from the control value, in per cent. In the case of `Cc1ccc(C(=O)N/C(=C/c2cccs2)C(=O)NCC2CCCO2)cc1` (stereo not drawn), the inhibition is 16.9% (inactive).
Consider `CCN(CC)c1ccc(/C=N/Nc2nc(C)cc(=O)[nH]2)cc1`, for which the inhibition was 2.75% (inactive).
The value for `O=C(Nc1cccc(-c2cscn2)c1)C1CCN(Cc2ccsc2)CC1` was -4.07% (inactive).
On to `Fc1ccc(-c2ccc(NCCN3CCOCC3)nn2)cc1`, for which the inhibition was 51.7% (active).
Consider `CCCCCCC(=O)N(O)C1CC(=O)N(c2ccccc2)C1=O` (stereo not drawn), for which the inhibition was -2.28% (inactive).
The value for `COc1ccccc1Oc1ccc(N/C=C2/CCCC2=O)cc1` was 33.6% (inactive); that for `CC(=O)CCC(=O)c1ccc2ccccc2c1` was 52.7% (active).
Next, `Cc1cccc(NC(=O)Nc2ccc(OCc3ccccc3)cc2)n1`: -8.92% (inactive); `CC(C)c1cc(C(=O)N/N=C/c2ccoc2)c(O)c(C(C)C)c1`: 4.23% (inactive); `COc1ccc(CNS(=O)(=O)c2ccc(NC(=O)N3CCCCC3)cc2)cc1`: 1.93% (inactive).
The value for `CC(C)(C)NC(=O)CN(Cc1cccs1)C(=O)CNS(=O)(=O)c1ccccc1` was 41.4% (inactive); that for `O=C(COc1ccc(Cl)cc1)NCCS(=O)(=O)N1CCN(c2ccc(F)cc2)CC1` was 29% (inactive); that for `C/C(=N\NC(=O)CC(C)C)c1c(C(F)(F)F)[nH]n(-c2nc3ccccc3s2)c1=O` was 65.9% (active).
As to `Cc1nc(-c2ccc(NC(=O)c3cccs3)cc2)cs1`, the inhibition was 45.3% (active).
As to `Cc1ccc2nc(-c3ccncc3)cc(C(=O)Nc3ccncc3)c2c1`, the inhibition was 11.4% (inactive).
Next, `Cn1c(=O)c2c(nc(Br)n2CCSc2nc3ccccc3o2)n(C)c1=O`: -12.2% (inactive); `CCOC(=O)C1CCN(C(=O)COc2cc(C)c(Br)c(C)c2)CC1`: 2.84% (inactive); `O=C(Cc1ccc(Cl)cc1)NC(=S)Nc1ccccc1O`: -14.5% (inactive).
Next, `COC(=O)c1sccc1NC(=S)Nc1ccc(C)cc1`: 39.9% (active); `Cc1cccc(C(=O)N2CCCN(C(=O)c3cccc(C)c3)CC2)c1`: 19.1% (inactive).
The value for `CCc1ccc(NC2Nc3cc(C)nn3S2)cc1` (stereo not drawn) was 52% (active).
For the compound `CCCCn1c(SCC(=O)N2CCOCC2)nc2c1c(=O)n(C)c(=O)n2C`, the inhibition is -5.05% (inactive).
The value for `COc1ccccc1Cc1nc(-c2ccc(C)cc2)no1` was 57.4% (active); that for `Cc1nc2cc(NC(=O)Nc3cccc(F)c3)ccc2n1C` was 27.6% (active); that for `COc1ccc(C(=O)O)cc1S(=O)(=O)NCc1cccnc1` was 2.47% (inactive).
Next, `Cc1ccccc1N1CCN(S(=O)(=O)c2ccc3ccccc3c2)CC1`: -3.59% (inactive).
Next, `CCc1nonc1NC(=O)c1oc2ccc(Cl)cc2c1C`: 1.67% (inactive).
In the case of `CCc1ccccc1NC(=O)CSc1nnc(-c2ccncc2)o1`, the inhibition is 6.43% (inactive).
Next, `O=C(NNC(=O)C(O)c1ccccc1)NC1CCCCC1` (stereo not drawn): -13.5% (inactive); `Cc1cc(=O)n2nc(N3CCCC(C(=O)NCc4cccc(Cl)c4)C3)sc2n1` (stereo not drawn): 10.1% (inactive).
Next, `O=C(Nc1cccc([N+](=O)[O-])c1)N1CCc2ccccc2C1`: 88.6% (active).
Next, `O=C(CSc1nnc(-c2ccco2)n1Cc1ccccc1)NC(=O)NCc1ccco1`: 10.4% (inactive); `Cc1cc(=O)oc2c(C)c(OCC(=O)NCCN3CCOCC3)ccc12`: -1.86% (inactive).
Regarding `O=C(CC1C(=O)NCCN1CC(c1ccccc1)c1ccccc1)NCC1CCOCC1` (stereo not drawn), the inhibition is 16.2% (inactive).
Take `Oc1ccc(/C=N/NC2=NCCCCC2)c(O)c1`: the inhibition is 97.5% (active).
Next, `O=[N+]([O-])c1cc([N+](=O)[O-])c(Oc2cc(F)cc(F)c2F)cc1NN1CCCCC1`: 1.85% (inactive); `COc1ccc(CN2CCCC(C(=O)c3ccc(Cl)cc3)C2)cc1Cn1cncn1` (stereo not drawn): -2.03% (inactive).
Next, `O=C(Cc1ccc(Br)cc1)N1CCN(c2ccccn2)CC1`: 45.9% (active); `CCOc1cc(C)ccc1OCc1nnc(SCC(=O)Nc2cccc(C(=O)O)c2)n1-c1ccccc1`: 9.89% (inactive); `Nc1cc(N)nc(SCc2ccc(Cl)cc2)n1`: 17.1% (inactive).
For the compound `Cc1c(C(=O)Nc2cccc(-c3nnc4n3CCCCC4)c2)oc2ccccc12`, the inhibition is 35% (inactive).
Next, `O=C(COc1ccc2ccc(=O)oc2c1)NCC(O)c1ccccc1` (stereo not drawn): -18.4% (inactive); `O=C(Nc1ccc(-c2csc(Nc3cccc(C(F)(F)F)c3)n2)cc1)c1cccc(C(F)(F)F)c1`: -5.94% (inactive).
The value for `CCCC(=O)Nc1ccc2c(c1)nc(CCNC(=O)c1ccco1)n2C` was -1.85% (inactive).
The value for `CSc1ccc(S(=O)(=O)N2CCC(C(=O)NCCc3ccccc3)CC2)cc1` was 56.2% (inactive).
With `O=C(CSc1nnnn1C1CCCC1)N1CCCCC1`, the inhibition is 110% (active).
Next, `COc1cccc(NC(=O)CN(C)CC(=O)Nc2ccc3c(c2)CCC3)c1`: -9.55% (inactive).
The value for `O=C(c1ccco1)N1CCN(C(=S)Nc2cc(F)cc(F)c2)CC1` was 35.8% (inactive).
The value for `CC(C)NS(=O)(=O)c1ccc(OCC(=O)Nc2ccc3c(c2)OCCO3)cc1` was -9.12% (inactive); that for `COc1ccc(N2CCN(C(=O)c3cn(C)c4ccc(S(=O)(=O)N5CCOCC5)cc4c3=O)CC2)cc1` was -3.12% (inactive).
In the case of `Cc1cccc(N2CCN(C(=O)COCc3cc(-c4ccc5c(c4)OCO5)on3)CC2)c1C`, the inhibition is -8.35% (inactive).
The value for `N/C(=N\OC(=O)c1ccc2c(c1)OCO2)c1ccc(Br)cc1` was 73.3% (active).
Next, `COc1ccccc1N1CCC(N2CCN(CC(C)(C)C)C(CCO)C2)CC1` (stereo not drawn): -5.66% (inactive); `COc1ccc(C(=O)NCCn2nc(C)cc2C)cc1OC1CCN(C(C)=O)CC1`: -11.5% (inactive); `CC(=O)N1c2ccc(S(=O)(=O)N3CCCC(C(=O)Nc4ccc(C)cc4C)C3)cc2CC1C` (stereo not drawn): -2.6% (inactive).
With `CCn1c2ccccc2c2cc(NC(=O)C/C(C)=N/NC(=O)c3ccccc3N)ccc21`, the inhibition was 131% (active).
Next, `Cc1ccc(SCCC(=O)NCc2ccccn2)cc1`: -6.02% (inactive); `O=C(NCCCn1ccnc1)c1cc(-c2ccccc2)on1`: 146% (active); `COc1ccc(C/C(C)=N/NC(=O)c2ccncc2)cc1`: 13.5% (inactive).
The value for `Cc1nccn1CC(=O)N/N=C/c1ccc(O)c(O)c1` was -15.2% (inactive); that for `O=C(O)CCCCc1nc2ccccc2s1` was -9.29% (inactive); that for `Cc1ccc(C(C)C)c(OCCSc2nc3ccccc3n2CC(=O)O)c1` was -6.58% (inactive).
For `Cc1ccc(/C=N/NC(=O)CN2CCN(Cc3ccccc3)CC2)s1`, the inhibition was 14.8% (inactive).
Next, `CC(=O)Nc1cccc(Nc2nc(-c3cccs3)nc3ccccc23)c1`: 27.4% (inactive); `Cc1ccc(-c2noc(C3CCCN(C(=O)c4cccc(Cl)c4)C3)n2)o1` (stereo not drawn): 69.1% (active); `O=S(=O)(NCCc1csc(-c2ccccc2)n1)c1cccnc1`: 129% (active).
The value for `O=C(/C=C/c1ccc2c(c1)OCCO2)c1ccc(O)cc1` was 56.9% (active); that for `CN(CCc1ccccn1)C(=O)c1ccc(OC2CCN(CCc3ccccc3)CC2)cc1` was 24.5% (inactive).
As to `NNC(=O)c1ccc(Cl)cc1Cl`, the inhibition is 16.2% (inactive).
The value for `O=S(=O)(Nc1cccc(Oc2ccc(Cl)cc2)n1)c1ccc(F)cc1` was 1.95% (inactive); that for `COc1ccccc1NC(=O)C1CCCN(c2cc(C)nc3ncnn23)C1` (stereo not drawn) was 2.25% (inactive); that for `Fc1ccc2nc(N3CCCCC3)sc2c1` was 82% (active).
For `COc1ccc(C(CNC(=O)c2cc3c(s2)CCCC3)N2CCOCC2)cc1` (stereo not drawn), the inhibition was -16.3% (inactive).
Next, `CC(C)Cn1cnc2c1c(=O)n(CC(=O)NN)c(=O)n2Cc1ccccc1`: -7.02% (inactive); `CCCOc1ccc(/C=N/NC(=O)C2CC2)c(OCCC)c1`: -6.76% (inactive); `Cc1ccc(C(=O)COC(=O)CCN2C(=O)C3C4CCC(C4)C3C2=O)cc1C` (stereo not drawn): 34.8% (inactive).
The value for `CCOc1ccc(-n2c(SCC(=O)OC)nc3sc4c(c3c2=O)CCN(C)C4)cc1` was 11.7% (inactive); that for `O=C(NNC(=O)C1CCCC1)c1ccc(F)cc1` was 10.8% (inactive).
Next, `Cc1nc(-c2ccccc2)sc1-c1nc(-c2ccccc2)ncc1S(=O)(=O)c1ccccc1`: -10.1% (inactive).
`CCN1CCC(=NNC(=O)c2ccc(C)c([N+](=O)[O-])c2)CC1`: the inhibition was 14.2% (inactive).
Next, `Cc1ccc(OCCOCCOc2ccc(Br)cc2/C=N\NC(=O)c2ccncc2)cc1`: -5.78% (inactive); `CC(=O)Oc1ccc(C(=O)Nc2nccs2)cc1`: 45.7% (active).
Regarding `COc1ccc(S(=O)(=O)N/N=C\c2ccc(OC)c(COc3ccc(C)cc3[N+](=O)[O-])c2)cc1`, the inhibition was -12.5% (inactive).
The value for `CCc1ccc(C(CNc2nc(C(F)(F)F)nc3ccccc23)N(C)C)cc1` (stereo not drawn) was -12.5% (inactive); that for `Cc1cccc(NC(=O)c2cccc(C(F)(F)F)c2)c1` was 77.8% (active).
Next, `CCOc1ccc(C(=O)CCN2CCOCC2)cc1`: -2.09% (inactive); `Cc1cc(O)cc(O)c1C(=O)Cc1cnn(-c2ccccc2)c1`: 52.3% (inactive).
Next, `CC(=O)c1c(Nc2ccccc2)sc(C(=O)c2ccccc2)c1C`: -8.12% (inactive).
For `CC(=O)Nc1cccc(/C(C)=N/NC(=O)c2ccccc2Cl)c1`, the inhibition is 22% (inactive).
Next, `COc1cccc(N(CC(=O)Nc2cccc(N(C)S(C)(=O)=O)c2)S(C)(=O)=O)c1`: -9.96% (inactive).
The value for `CCOC(=O)Cc1csc(SCC(=O)NC(C)C23CC4CC(CC(C4)C2)C3)n1` (stereo not drawn) was 3.03% (inactive).
Next, `COc1ccc(N2CCN(S(=O)(=O)c3ccc4c(c3)NC(=O)C(C)C(=O)N4)CC2)cc1` (stereo not drawn): -6.85% (inactive); `CN(c1ccccc1)S(=O)(=O)c1cc(C(=O)Nc2nc3ccccc3[nH]2)ccc1Cl`: 55.5% (inactive); `CCOC(=O)C1CCCN(CCSc2ccc(C)cc2)C1` (stereo not drawn): 30% (inactive).
As for `COc1ccc(C2=NN(C(=O)c3cccnc3)C(c3ccccc3)C2)cc1` (stereo not drawn), the inhibition is -14.3% (inactive).
Next, `COc1cccc(NC(=O)c2nn(C34CC5CC(CC(C5)C3)C4)cc2[N+](=O)[O-])c1`: 28.3% (inactive); `Cc1cccc(NC(=O)Nc2ccc3c(c2)OCO3)n1`: 76.3% (active); `O=C(Nc1ccc2c(c1)OCO2)c1ccc(N2C(=O)c3ccccc3C2=O)cc1`: 17.3% (inactive).
Next, `Cc1cc(=O)oc2cc(OC(C)C(=O)NCCc3ccc(S(N)(=O)=O)cc3)ccc12` (stereo not drawn): -15.1% (inactive).
The value for `CCC1CCCCN1C(=S)Nc1ccc(S(=O)(=O)Nc2ncccn2)cc1` (stereo not drawn) was 8.74% (inactive); that for `COc1ccc(CCNC(=O)c2cc(-c3ccc4c(c3)OCO4)on2)cc1OC` was -10.3% (inactive).
Take `CCOC(OCC)OCC`: the inhibition was 11.5% (inactive).
Next, `O=C(CN1C(=O)c2ccccc2C1=O)NCc1ccc(C(=O)O)cc1`: 5.13% (inactive).
